Compound activity from PubChem BioAssay.
D3 ag = qHTS of D3 Dopamine Receptor Agonist: qHTS. D(3) dopamine receptor (Homo sapiens), P35462. D3R DiscoveRx beta-arrestin cells, luminescence, 90 min. max activation, %. 410,000 tested, 0.58% active; in the data active = max activation above about 30%
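Agonist-mode cell screen: cells plated at 1500/well and incubated overnight at 37 °C, then exposed to library compounds for 90 min at 37 °C. Detection reagent was added for 30–60 min at room temperature, and luminescence was read.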
DT40 TDP1 CPT = qHTS for Inhibitors of human tyrosyl-DNA phosphodiesterase 1 (TDP1): qHTS in cells in presence of CPT; Potency, µM (series often up to 46.2 µM), hits mostly inhibitors; chicken DT40 Tdp1-/-;hTDP1 cells + 20 nM CPT, ATP luminescence, 48 h; 420,000 tested, 12% active; also: nearly all actives have a fitted effect of over 55% in size
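Cell growth measured by CellTiter-Glo luminescence after a minimum 48 h, 37 C compound exposure with 20 nM CPT in Tdp1-knockout DT40 cells stably expressing hTDP1, seeded 400/well; qHTS titration format.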
ClpP mod = qHTS Assay for Activators of ClpP | ATP-dependent Clp protease proteolytic subunit (Bacillus subtilis (strain 168)), P80244 | purified B. subtilis ClpP, FRET peptide cleavage, 20 min | Potency, µM (series often up to 57.5 µM) | 340,000 tested, 1.9% active; active = well fitted falling curve with a large enough effect; inconclusive = small, poorly fitted or top-dose-only effect; inactive = no such curve, though single readings can be large or run the other way; also: the source files actives as falling curves though it sought activators and does not explain the sign; nearly all actives have a fitted effect of over 65% in size
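ClpP 10 microg/mL final, pH 8 Tris/KCl buffer with BSA, glycerol, Tween-20; compound pinned in; FRET-FV substrate; RT 20 min; Ex320/Em430; ΔFRET vs ADEP 5.8 microM, DMSO, no enzyme.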
DRD3 antagonist = qHTS of D3 Dopamine Receptor Antagonist: qHTS; D(3) dopamine receptor (Homo sapiens), P35462; D3R cells, DiscoveRx beta-arrestin luminescence, antagonist mode; active compounds read low; max response, negative = inhibition, %; 360,000 tested, 2.5% active; AID 652054, 2013; in the data active = max response below about -50%; inconclusive = no clear call, values can overlap the other calls
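Cells expressing the human receptor were seeded at 1500 cells/well, incubated overnight at 37 degrees C in 5% CO2, then exposed to library compounds with dopamine controls for 90 minutes at 37 degrees C before luminescent detection.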
IL1B secr inh = qHTS for Inhibitors of Inflammasome Signaling: IL-1-beta AlphaLISA Primary Screen | THP-1 LPS/ATP IL-1B secretion, AlphaLISA, 16 h; active compounds read low | activity change, % at 57.5 µM | AID 743279, 2014 | 360,000 tested, 4.7% active; in the data active = activity change below about -50%; inconclusive = mostly about -30% to -49%
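THP-1 cells pretreated 1 hr with compounds (up to 57.5 uM final), then stimulated with LPS (250 ng/mL final) plus ATP (1.25 mM final); secreted IL-1B measured by AlphaLISA after 16 hr, decreased signal indicating inhibition.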
DT40 TDP1 no CPT = qHTS for Inhibitors of human tyrosyl-DNA phosphodiesterase 1 (TDP1): qHTS in cells in absence of CPT; DT40 Tdp1-/- hTDP1 cells, no CPT, ATP luminescence, 48 h; Potency, µM (doses to about 46.2 µM), hits mostly inhibitors; 420,000 tested, 15% active; AID 686978, 2013; also: nearly all actives have a fitted effect of over 55% in size
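Chicken DT40 Tdp1-/- cells complemented with human TDP1, screened without camptothecin (DMSO vehicle only), 400 cells/well. Compounds pin-transferred, cells incubated at 37 °C for at least 48 hr. Growth read as ATP-dependent luminescence (CellTiter-Glo, 30 min at RT).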
Each line names hits and unclear results; the compound was inactive in the other large screens. An excerpt weighted towards active compounds, which were near 21% of everything screened. Unless noted, calls follow the shape of the dose curve; as a rule, active = well fitted inhibition curve with a large enough effect; inconclusive = small, poorly fitted or top-dose-only effect; inactive = flat fitted curve, though single readings scatter.

Cc1ccc(Cc2nnc(SCC(=O)Nc3ccccc3)n(N)c2=O)cc1	none
CCOC(=O)CNC(=S)N(Cc1ccccc1)Cc1ccccc1F	IL1B secr inh -56, DT40 TDP1 no CPT inconclusive
O=C(Nc1ccc2ccccc2n1)Nc1ccccc1F	none
Cc1cc(C)c2c(NC(=S)NC(=O)c3ccccc3)n[nH]c2n1	none
COCCn1nnnc1C(C(C)C)N(Cc1ccccc1)Cc1cc2cc(OC)ccc2[nH]c1=O (stereo not given)	DT40 TDP1 CPT inconclusive, IL1B secr inh -56, DT40 TDP1 no CPT 16µM
Cc1cc(C)cc(-n2c(SCC(=O)Nc3ccccc3)nc3c(oc4ccccc43)c2=O)c1	DT40 TDP1 CPT 15µM, DT40 TDP1 no CPT inconclusive (no result: DRD3 antagonist, IL1B secr inh)
O=C(CCCc1nc2ccccc2s1)NCc1cccnc1	DT40 TDP1 CPT inconclusive
Cc1ccc(NC(=O)c2sccc2SCc2cccc(C(F)(F)F)c2)cc1	DT40 TDP1 CPT 18.4µM, DT40 TDP1 no CPT 18.4µM
Cc1ccc(-c2csc(NC(=O)c3c(C)noc3C)n2)cc1C	DT40 TDP1 CPT 18µM, DT40 TDP1 no CPT 13µM
CCc1ccc(NSc2ccccc2[N+](=O)[O-])cc1	DT40 TDP1 CPT inconclusive, IL1B secr inh inconclusive, DT40 TDP1 no CPT inconclusive
COc1ccccc1NC(=O)Cn1c(=O)n(CC(=O)NCc2ccccc2Cl)c(=O)c2sccc21	none (no result: DRD3 antagonist, IL1B secr inh)
COCCNC(=S)Nc1ccc(N2CCOCC2)c(S(=O)(=O)Nc2ccc(Cl)cc2)c1	DT40 TDP1 CPT inconclusive, DT40 TDP1 no CPT 10µM
CC(C)OCCCN1CN(S(=O)(=O)c2ccccc2)c2nc3ccccc3nc21	ClpP mod inconclusive, DT40 TDP1 no CPT inconclusive
CCC(=O)Nc1ccc(N2CCOCC2)c(S(=O)(=O)Nc2ccc(Cl)cc2)c1	DT40 TDP1 CPT inconclusive
COc1ccccc1C(=O)NC1CC2CCC(C1)N2Cc1ccccc1 (stereo not given)	DRD3 antagonist -95.2
Clc1ccc(N(CC2CO2)CC2CO2)cc1 (stereo not given)	DT40 TDP1 CPT 0.461µM, DT40 TDP1 no CPT 0.651µM
Cc1cccc(C)c1NC(=O)c1sccc1SCc1cccc(C(F)(F)F)c1	DT40 TDP1 CPT 16.4µM, IL1B secr inh inconclusive, DT40 TDP1 no CPT 18.4µM
CCOc1ccc(N(CC)S(=O)(=O)N2CCCC(C(=O)Nc3ccc(OC)c(OC)c3)C2)cc1 (stereo not given)	DT40 TDP1 CPT inconclusive, DT40 TDP1 no CPT inconclusive (no result: DRD3 antagonist, IL1B secr inh)
Cc1cc(C[n+]2ccccc2)c2nsnc2c1	DT40 TDP1 CPT inconclusive, ClpP mod inconclusive, DT40 TDP1 no CPT 22µM
Cc1csc(NC(=O)c2ccc(Br)s2)n1	DT40 TDP1 CPT inconclusive, DT40 TDP1 no CPT inconclusive (no result: ClpP mod)
CCOc1ccccc1CNS(=O)(=O)c1cnc(N)nc1	DT40 TDP1 no CPT inconclusive (no result: DRD3 antagonist, IL1B secr inh)
Cc1ccc(CNC(=O)CSc2nc3n[nH]c(C)c3c(=N)n2-c2cccc(C)c2)cc1	DT40 TDP1 CPT 13µM, DT40 TDP1 no CPT 9.2µM
Cc1ccc(NC(=S)N2CCC(c3ccc(C)cc3)C2)cc1 (stereo not given)	DT40 TDP1 CPT inconclusive, DT40 TDP1 no CPT inconclusive
CS(=O)(=O)c1ccc(-c2sc3ccccc3c2C#CCCO)cc1	DT40 TDP1 CPT 16µM, DT40 TDP1 no CPT inconclusive
CCCNC(=O)OCc1cccnc1Sc1ccc(C)cc1	DT40 TDP1 CPT inconclusive, DT40 TDP1 no CPT 15µM (no result: ClpP mod)
CC(=NNC(=S)Nc1cccc(Cl)c1)c1ccccn1	DT40 TDP1 CPT 0.082µM, IL1B secr inh -88, DT40 TDP1 no CPT 0.021µM
COc1ccc(CNC(=O)CCC2N=C3c4ccccc4N=C(SCc4ccccc4F)N3C2=O)cc1 (stereo not given)	DT40 TDP1 CPT inconclusive, DT40 TDP1 no CPT inconclusive (no result: DRD3 antagonist, IL1B secr inh)
CN1C(=O)c2cccc3c(S(=O)(=O)Nc4ccccc4F)ccc1c23	none (no result: ClpP mod)
Cc1cc(C)nc(SCC(=O)N/N=C/c2cccc([N+](=O)[O-])c2)n1	DT40 TDP1 CPT 18µM, DT40 TDP1 no CPT 23µM
Cc1ccc(OCC(=O)NNc2c3ccccc3nc3ccccc23)cc1	DT40 TDP1 CPT inconclusive, DT40 TDP1 no CPT 16.4µM
COc1ccc(S(=O)(=O)NCCCN2CCCC2=O)c(OC)c1	none
COc1cc(C(=O)NCC(=O)N/N=C/c2ccccn2)cc(OC)c1OC	none (no result: ClpP mod)
NS(=O)(=O)c1ccc(N2N=C(c3ccc(Br)cc3)CC2c2ccc(F)cc2)cc1 (stereo not given)	DT40 TDP1 CPT inconclusive, IL1B secr inh -75.9, DT40 TDP1 no CPT inconclusive
COc1ccc(NC2CCCN(C(=O)COc3ccc(Cl)cc3C)C2)cc1OC (stereo not given)	DT40 TDP1 CPT 23.1µM, DT40 TDP1 no CPT 25.9µM
CCOc1ccc(Cl)cc1-c1cc(C(=O)Nc2ccc(OC)cc2OC)[nH]n1	DT40 TDP1 CPT inconclusive, DT40 TDP1 no CPT 18µM
COc1nc(-c2ccccc2)c2c(c1C#N)CC(C)(C)OC2	none
Cc1cccc(CSc2nc3c(c(-c4cccs4)c2C#N)CN(C)CC3)c1	DT40 TDP1 CPT inconclusive, IL1B secr inh inconclusive, DT40 TDP1 no CPT inconclusive
O=[N+]([O-])c1ccccc1Oc1ccc(Cl)c2cccnc12	DT40 TDP1 CPT inconclusive
Cc1ccc(-c2nc(=S)c3c(n2Cc2ccco2)CCCC3)cc1	DT40 TDP1 CPT inconclusive, DT40 TDP1 no CPT inconclusive
c1ccc(-c2cnc(-c3ccccn3)nn2)cc1	DT40 TDP1 CPT inconclusive, DT40 TDP1 no CPT inconclusive
CCCCCCCCN1C(=O)[C@H](CC(=O)NCc2ccc(OC)c(OC)c2)C[C@@]2(C(=O)OCC)CCC=C12	DT40 TDP1 CPT inconclusive, IL1B secr inh -76.9, DT40 TDP1 no CPT 20.6µM
CCCCCCc1nc2c(=O)[nH]c3ccccc3c2o1	none
CCOC(=O)CC1COCCN1Cc1cn[nH]c1-c1cc(OC)c(OC)c(OC)c1 (stereo not given)	DT40 TDP1 CPT inconclusive
OC(COc1ccccc1CNCc1cccnc1)CN1CCc2ccccc2C1 (stereo not given)	DT40 TDP1 CPT inconclusive, DT40 TDP1 no CPT inconclusive
Cc1nn(C)cc1C(C)NCc1c(C(=O)N2CCCCCCC2)nc2ccc(Cl)cn12 (stereo not given)	none
CC1CCCN(C(=O)COc2ccc(NC(=O)c3cccs3)cc2)C1 (stereo not given)	IL1B secr inh -56.5 (no result: ClpP mod)
O=C(NC(=S)Nc1ccc([N+](=O)[O-])cc1)c1ccco1	IL1B secr inh inconclusive
